From PubChem BioAssay

Test: basal 3T3-L1 adipocyte mitochondrial potential changes, profiling panel, cell-based, JC-1 fluorescence, 3T3-L1 adipocytes, 24 h, 100 nL compound (AID 1168); further: test concentration not given here
Details: JC-1 mitochondrial fluorescence, higher = more signal, called active from +8 up or from −8 down

z-score, inactive:
COC(=O)CC=C[C@@H](C)[C@@H](C=NOC[C@@H](C)[C@H](OCc1ccccc1)C(C)C)NS(=O)(=O)c1ccc(C)cc1 -2.09, COc1cccc([C@H]2Oc3ccc(OC)cc3C(=NO[C@@H](C)c3cc(-c4c(C)cc(C)cc4C)no3)[C@@H]2O)c1 -2.31, CCN1C(=O)[C@H]2[C@H]3[C@H](O)[C@H](O)CC(=NNC(=O)OCc4ccccc4)[C@H]3CC[C@H]2C1=O -0.978, CC(=O)OC[C@H]1O[C@H](CCON=C(C)CCN2CCCc3nc(C)c(C)cc32)C=C[C@@H]1OC(C)=O -0.805, CCOC(=O)[C@H](Cc1ccccc1)NC(=O)CCC1CC(OC(=O)NCc2cccc3ccccc23)CC2(CCCC(COC(=O)NCCOc3ccccc3)O2)O1 (stereo not given in full) 0.0327, CC(CCN1CCCc2nc(C)c(C)cc21)=NOC[C@@H](O)COCc1ccco1 -0.126, CC(CCC(=O)OC[C@H]1O[C@H](C#Cc2ccccc2)C=C[C@@H]1Oc1ccc(C)cc1)=NO[C@H](C)c1cn([C@@H]2COC[C@H]2O)nn1 -4.6e-05, C[C@H]1C=CCC(=O)OC[C@H](C)C(=O)N2CCC[C@H]2C(=O)OC1 -0.696, CC(=O)OC[C@H]1O[C@@H](ON=C2[C@H]3CCn4c(=O)n(-c5ccccc5)c(=O)n4[C@H]3[C@H](O)[C@@H]3O[C@H]23)[C@H](OC(C)=O)[C@@H](OC(C)=O)[C@@H]1OC(C)=O -0.0849, C[C@@H](c1ccccc1)N1C(=O)[C@H]2[C@H]3[C@H](O)[C@H](O)CC(=NNC(=O)OCc4ccccc4)[C@@H]3CC[C@H]2C1=O -0.762
